# From PubChem BioAssay AID1159580 (chemical genetic matrix, 2015)
# Where “and” joins values, the source holds several entries; their conditions need not be identical. Identical values can stand only once. In all, about 5,500 compounds went through this assay and about 2,000 (36%) were called active. Not shown: some 18% with an inconclusive outcome. The list shows a part of the results. Values without a mark were called inactive. Cut-off read from the data, not from the text of the source: active = normalized growth mostly below about 0.91 (no sharp cut-off); inconclusive = no clear call, values can overlap the other calls; inactive = mostly above about 0.92.
# Assay: chemical genetic growth profiling, strain panel (AID 1159580);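 note: tested at 20 µM; growth read once vehicle control cultures reached saturation at 30 °C; 1 = growth at the plate median or of vehicle wells; lower values mean less growth of the strain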
# Settings: S. cerevisiae deletion strains, growth OD
compound,measurement,setting,value
ClC(Cl)=C(c1ccc(Cl)cc1)c1ccc(Cl)cc1,normalized growth,"locus YAL013W, strain DEP1, hits give low values",0.976
same,normalized growth,"locus YAL021C, strain ccr4, hits give low values",0.995
same,normalized growth,"locus YAL026C, strain drs2, hits give low values",0.999
same,normalized growth,"locus YAL030W, strain snc1, hits give low values",0.982
same,normalized growth,"locus YBL061C, strain skt5, hits give low values",0.985
same,normalized growth,"locus YBR009C, strain hhf1, hits give low values",0.987
same,normalized growth,"locus YBR021W, strain FUR4, hits give low values",1
same,normalized growth,"locus YBR023C, strain chs3, hits give low values",0.983
same,normalized growth,"locus YBR171W, strain sec66, hits give low values",0.986
same,normalized growth,"locus YBR229C, strain ROT2, hits give low values",0.957
same,normalized growth,"locus YBR231C, strain swc5, hits give low values",0.976
same,normalized growth,"locus YBR279W, strain paf1, hits give low values",0.994
same,normalized growth,"locus YCL011C, strain gbp2, hits give low values",1
same,normalized growth,"locus YCL016C, strain dcc1, hits give low values",0.993
same,normalized growth,"locus YCL029C, strain bik1, hits give low values",0.941
same,normalized growth,"locus YCL061C, strain MRC1, hits give low values",0.983
same,normalized growth,"locus YCL069W, strain vba3, hits give low values",0.995
same,normalized growth,"locus YCR088W, strain abp1, hits give low values",0.998
same,normalized growth,"locus YDL005C, strain med2, hits give low values",0.979
same,normalized growth,"locus YDL035C, strain GPR1, hits give low values",0.971
same,normalized growth,"locus YDL040C, strain nat1, hits give low values",0.994
same,normalized growth,"locus YDL074C, strain BRE1, hits give low values",1.04
same,normalized growth,"locus YDL101C, strain DUN1, hits give low values",0.948
same,normalized growth,"locus YDL134C, strain PPH21, hits give low values",0.967
same,normalized growth,"locus YDL185W, strain tfp1, hits give low values",0.964
same,normalized growth,"locus YDL192W, strain arf1, hits give low values",0.958
same,normalized growth,"locus YDR001C, strain nth1, hits give low values",0.998
same,normalized growth,"locus YDR069C, strain doa4, hits give low values",0.985
same,normalized growth,"locus YDR101C, strain arx1, hits give low values",0.963
same,normalized growth,"locus YDR137W, strain rgp1, hits give low values",1.04
same,normalized growth,"locus YDR150W, strain NUM1, hits give low values",0.945
same,normalized growth,"locus YDR159W, strain sac3, hits give low values",0.986
same,normalized growth,"locus YDR162C, strain NBP2, hits give low values",0.95
same,normalized growth,"locus YDR195W, strain ref2",1
same,normalized growth,"locus YDR297W, strain sur2, hits give low values",0.995
same,normalized growth,"locus YDR318W, strain mcm21, hits give low values",0.961
same,normalized growth,"locus YDR334W, strain swr1, hits give low values",0.986
same,normalized growth,"locus YDR335W, strain msn5, hits give low values",0.992
same,normalized growth,"locus YDR388W, hits give low values",0.949
same,normalized growth,"locus YDR392W, strain spt3, hits give low values",0.967
same,normalized growth,"locus YDR502C, strain sam2, hits give low values",0.95
same,normalized growth,"locus YEL003W, strain gim4, hits give low values",0.997
same,normalized growth,"locus YEL037C, strain rad23, hits give low values",1.01
same,normalized growth,"locus YEL061C, strain CIN8 (second series), hits give low values",0.996
same,normalized growth,"locus YEL061C, strain CIN8, hits give low values",0.966
same,normalized growth,"locus YER015W, strain faa2, hits give low values",0.983
same,normalized growth,"locus YER016W, strain bim1, hits give low values",1
same,normalized growth,"locus YER110C, hits give low values",0.946
same,normalized growth,"locus YER111C, strain swi4, hits give low values",0.991
same,normalized growth,"locus YER155C, strain BEM2 (second series), hits give low values",0.983
same,normalized growth,"locus YER155C, strain BEM2, hits give low values",0.927
same,normalized growth,"locus YER167W, strain BCK2, hits give low values",0.887 (active)
same,normalized growth,"locus YFR010W, strain ubp6, hits give low values",0.989
same,normalized growth,"locus YGL078C, strain dbp3, hits give low values",0.951
same,normalized growth,"locus YGL086W, strain mad1, hits give low values",0.955
same,normalized growth,"locus YGL167C, strain pmr1, hits give low values",0.994
same,normalized growth,"locus YGL173C, strain kem1, hits give low values",0.994
same,normalized growth,"locus YGL227W, strain vid30, hits give low values",0.995
same,normalized growth,"locus YGL240W, strain doc1, hits give low values",0.991
same,normalized growth,"locus YGL248W, strain PDE1, hits give low values",0.959
same,normalized growth,"locus YGL253W, strain hxk2, hits give low values",0.993
same,normalized growth,"locus YGR078C, strain PAC10, hits give low values",0.974
same,normalized growth,"locus YGR135W, strain pre9, hits give low values",0.966
same,normalized growth,"locus YGR229C, strain SMI1, hits give low values",0.998
same,normalized growth,"locus YGR252W, strain gcn5, hits give low values",1.03
same,normalized growth,"locus YHR013C, strain ard1, hits give low values",0.998
same,normalized growth,"locus YHR027C, strain rpn1, hits give low values",0.989
same,normalized growth,"locus YHR030C, strain SLT2, hits give low values",0.95 and 1.05
same,normalized growth,"locus YHR079C, strain IRE1 (second series), hits give low values",0.951
same,normalized growth,"locus YHR079C, strain IRE1, hits give low values",1.03
same,normalized growth,"locus YHR094C, strain hxt1, hits give low values",0.948
same,normalized growth,"locus YHR129C, strain ARP1, hits give low values",0.963
same,normalized growth,"locus YHR142W, strain chs7, hits give low values",0.986
same,normalized growth,"locus YHR200W, strain rpn10, hits give low values",0.951
same,normalized growth,"locus YIL066C, strain RNR3, hits give low values",0.929
same,normalized growth,"locus YIL073C, strain SPO22, hits give low values",0.941
same,normalized growth,"locus YIL125W, strain kgd1, hits give low values",0.948
same,normalized growth,"locus YIR030C, strain dcg1, hits give low values",0.944
same,normalized growth,"locus YJL092W, strain hpr5, hits give low values",0.999
same,normalized growth,"locus YJL095W, strain BCK1 (second series), hits give low values",0.995
same,normalized growth,"locus YJL095W, strain BCK1, hits give low values",0.961 and 1.05
same,normalized growth,"locus YJL115W, strain asf1, hits give low values",0.991
same,normalized growth,"locus YJL129C, strain trk1, hits give low values",0.964
same,normalized growth,"locus YJL134W, strain LCB3, hits give low values",0.961
same,normalized growth,"locus YJL154C, strain vps35, hits give low values",0.998
same,normalized growth,"locus YJL164C, strain tpk1, hits give low values",0.979
same,normalized growth,"locus YJL166W, strain qcr8, hits give low values",0.975
same,normalized growth,"locus YJL168C, strain set2, hits give low values",0.949
same,normalized growth,"locus YJL187C, strain SWE1 (second series), hits give low values",0.958
same,normalized growth,"locus YJL187C, strain SWE1, hits give low values",0.995
same,normalized growth,"locus YJR043C, strain POL32, hits give low values",0.966
same,normalized growth,"locus YJR066W, strain TOR1, hits give low values",0.975
